Luc counter: counter-screen: inhibitors of Kinase-Glo firefly luciferase | Q27757 | Kinase-Glo luciferase, ATP luminescence, 8 min | Potency, µM (top dose mostly 38.3 µM), hits mostly inhibitors | 200,000 compounds, 0.28% hits; also: nearly all actives have a fitted effect of over 60% in size
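Inhibition of Kinase-Glo luciferase light generation was assessed at 10 uM ATP in pH 7.2 imidazole buffer, with luminescence measured after eight minutes at ambient temperature.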
RORgamma inh: inhibitors of mouse ROR gamma transcriptional activity; AID 2551; Drosophila S2 Gal4-RORgamma UAS-luciferase reporter, 20 h; Potency, µM (titrated, usually from 53.6 µM), hits mostly inhibitors; 310,000 compounds, 5.4% hits; also: nearly all actives have a fitted effect of over 60% in size
Target sequence (P51450 whole entry, looked up, the tested form may be a part): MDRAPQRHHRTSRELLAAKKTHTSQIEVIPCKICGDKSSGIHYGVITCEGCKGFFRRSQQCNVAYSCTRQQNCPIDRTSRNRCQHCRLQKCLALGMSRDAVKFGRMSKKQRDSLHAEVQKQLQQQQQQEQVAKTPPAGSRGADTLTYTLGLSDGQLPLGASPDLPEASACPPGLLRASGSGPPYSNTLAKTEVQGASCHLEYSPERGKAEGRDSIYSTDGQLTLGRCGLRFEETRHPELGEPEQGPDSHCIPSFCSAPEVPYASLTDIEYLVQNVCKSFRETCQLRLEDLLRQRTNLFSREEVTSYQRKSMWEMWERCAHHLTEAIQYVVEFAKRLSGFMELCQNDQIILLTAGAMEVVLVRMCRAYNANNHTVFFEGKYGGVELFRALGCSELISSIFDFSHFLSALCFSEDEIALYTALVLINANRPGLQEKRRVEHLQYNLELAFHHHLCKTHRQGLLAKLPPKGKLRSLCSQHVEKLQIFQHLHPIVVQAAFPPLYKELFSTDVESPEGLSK
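Drosophila S2 cells stably expressing Gal4-DBD/mouse RORγ fusion under metallothionein promoter plus UAS-luciferase; compound 1 h, then 700 uM CuSO4 induction for 20 h at ambient temperature; inhibition read as reduced luminescence.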
VP16 counter: Gal4-VP16 reporter inhibition counter-screen; 310,000 compounds, 3.5% hits; AID 2546; Drosophila S2 Gal4-VP16 UAS-luciferase, luminescence, 20 h; Potency, µM (series often up to 53.6 µM), actives largely listed as inhibitors;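 also: Gal4-VP16 expression switched on by copper sulfate through the metallothionein promoter; nearly all actives have a fitted effect of over 50% in size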
Of the large screens only hits and unclear results are named; the others gave an inactive call; ! = repeats disagree. A selection: hits, their analogues and other compounds. The true share with any hit is near 6.4%. Calls follow the shape of the dose curve; as a rule, active = well fitted curve in the direction sought with a large enough effect; inconclusive = small, poorly fitted or top-dose-only effect, or another doubt; inactive = no such curve, though single readings can be large; an effect the other way counts as inactive or inconclusive.

Cc1cccc(NC(=S)N2CCC(c3nc4ccccc4o3)CC2)c1	RORgamma inh 7.08µM
c1ccc(-c2nc3cc4ccccc4cc3[nH]2)nc1	Luc counter 11µM, RORgamma inh 2.8µM, VP16 counter 3.2µM
O/N=C/c1cn(-c2ccccc2)nc1-c1cccnc1	none
COc1ccc(N(CC(=O)Nc2ccccc2C(F)(F)F)C2=NC3CS(=O)(=O)CC3S2)cc1 (stereo unspecified)	none (no result: Luc counter)
O=C1C[C@H](c2ccc3ccccc3c2)N1S(=O)(=O)c1ccccc1[N+](=O)[O-]	none (no result: Luc counter)
Cc1ccnc(Nc2nc(-c3ccc(O)cc3)cs2)c1	RORgamma inh 3.16µM, VP16 counter 3.98µM (no result: Luc counter)
CC(C)c1ccc(/C=C(/C#N)c2nnc(NC(=O)c3ccccc3)s2)cc1	none
COc1cccc(/C=C/C(=O)Nc2ccc3c(c2)OCCO3)c1OC	RORgamma inh 1.1µM, VP16 counter inconclusive
N/C(=N\OC(=O)/C=C/c1ccccc1)c1ccncc1	none
COc1ccc(CN(C)Cc2c(O)ccc3ccccc23)cc1	none (no result: Luc counter)
O=C(CCN1CCC(c2ccccc2)C1)c1ccc2c(c1)OCCO2 (stereo unspecified)	RORgamma inh 7.08µM!, VP16 counter 7.08µM!
O=[n+]1cc(-c2ccc(Cl)cc2)n([O-])c2c1CCCCC2	none
O=c1[nH][nH]c(=S)c(=O)[nH]1	none (no result: RORgamma inh, VP16 counter)
Cc1cc(=O)n2nc(N3CCCC(C(=O)NCc4cccc(Br)c4)C3)sc2n1 (stereo unspecified)	none (no result: Luc counter)
COC(=O)c1c(NC(=O)Cn2cnc([N+](=O)[O-])n2)sc2c1CCC(C)C2 (stereo unspecified)	none
CCOC(=O)C1CCN(C(=O)C(=O)Nc2ccc3nc4n(c(=O)c3c2)CCCCC4)CC1	none (no result: Luc counter)
CCOc1ccc(C2C=C(c3ccc(C)cc3)Nc3ncnn32)cc1 (stereo unspecified)	RORgamma inh 11.2µM
CN(C)C(=O)C1C2NC(=S)N(c3cccc(Cl)c3)C1(C)Oc1ccc(Cl)cc12 (stereo unspecified)	RORgamma inh 10µM, VP16 counter inconclusive (no result: Luc counter)
CN1CCN(NC(=O)c2cn(-c3ccccc3)nc2-c2ccc(OC(F)F)cc2)CC1	none
O=C(c1cccs1)N(Cc1nc2sc3c(c2c(=O)[nH]1)CCCC3)C1CCCC1	none
COc1ccccc1-c1noc(CCC(=O)Nc2cccc(C)c2)n1	none
CCOC(=O)c1c(NC(=O)c2c(C(=O)O)cccc2[N+](=O)[O-])sc(C)c1C	none
COc1cc2c(cc1OC)C(c1cccs1)N(C(=S)NC(C)C)CC2 (stereo unspecified)	none
CN(C)C(=O)C1C2NC(=S)N(c3ccccc3)C1(C)Oc1ccccc12 (stereo unspecified)	none
CCc1cccc(CC)c1NC(=S)NCc1ccc2c(c1)OCO2	RORgamma inh 8.9µM, VP16 counter inconclusive
CC(C)CC(=O)NC(=S)Nc1ccccn1	VP16 counter 20µM
COc1ccc(-c2c(-c3ccc(OCC(=O)NN)cc3O)n[nH]c2C(F)(F)F)cc1	RORgamma inh 6.3µM, VP16 counter 4.5µM
O=C(NC(=S)NNC(=O)c1cnccn1)c1ccc(F)cc1	none
CC(=O)N1CC(=O)N=C1SCC(=O)Nc1nc(C)c(-c2ccccc2)s1	RORgamma inh inconclusive
Cc1c(C(c2ccccc2)c2c(C)n(C)n(-c3ccccc3)c2=O)c(=O)n(-c2ccccc2)n1C	none (no result: Luc counter)
CCc1ccccc1Nc1nc2ccccc2n1C(C)C	RORgamma inh inconclusive (no result: Luc counter)
O=C(COc1ccccc1C(=O)NCC1CCCO1)Nc1ccc(Br)cc1 (stereo unspecified)	none
O=S(=O)(c1cccc(-c2n[nH]c(=S)n2Cc2ccccc2)c1)N1CCOCC1	none (no result: Luc counter)
Cc1cc(C)n(CCC(=O)Nc2ccc(-c3ccno3)cc2)n1	none (no result: Luc counter)
CSCCC(NC(=O)C1CCC(C)CC1)C(=O)OCC(=O)c1ccc(Cl)cc1 (stereo unspecified)	VP16 counter 4µM
CCn1c(/C=C/c2c[nH]c3ccccc23)nc2ccccc2c1=O	VP16 counter inconclusive
Cc1cc(C)nc(/N=C(\NC(=O)C(C)(C)C)Nc2ccc(F)cc2)n1	none (no result: Luc counter)
COc1ccc(/C(C)=N/NC(=O)C2CC2)cc1	none
CCCCn1c(NC(=O)c2ccccc2)nc2ccccc21	RORgamma inh 1.1µM, VP16 counter 2.2µM
S=c1[nH]c2cc(-c3ccccc3)ccc2o1	RORgamma inh 10µM, VP16 counter 13µM (no result: Luc counter)
Cc1ccc(S(=O)(=O)CCC(=O)N2CCN(c3ccc(Cl)cc3)CC2)cc1	none
Cc1ccc(Cl)cc1NC(=O)Cn1nc(-c2cccs2)ccc1=O	none (no result: Luc counter)
COC(=O)CCC(=O)NC(=S)Nc1ccccc1F	RORgamma inh inconclusive
CC(C)(C)OC(=O)NCc1ccc(CNC(=O)c2[nH]cnc2C(=O)NCC(=O)OCc2ccccc2)cc1	VP16 counter 22.4µM (no result: Luc counter)
O=C1/C(=C/c2cccnc2)CC/C1=C\c1cccnc1	none
N=c1c2c(ncn1Cc1ccco1)Oc1ccc3ccccc3c1C2c1ccccc1 (stereo unspecified)	none
Cc1ccc(S(=O)(=O)N2CCC(C(=O)NNC(=O)c3ccc(F)cc3)CC2)cc1	none
CC1CCN(c2oc(-c3ccc(F)cc3)nc2C#N)CC1	none (no result: Luc counter)
Cn1c(CNC(=O)c2ccc(Cl)cc2)nnc1SCC(=O)NC1CCCC1	none (no result: Luc counter)
Cc1ccc(C)c(OCc2n[nH]c(=S)o2)c1	none (no result: Luc counter)
Nc1ncnc2c1ncn2[C@@H]1O[C@H](COP(=O)(O)OP(=O)(O)O)[C@@H](O)[C@H]1O	Luc counter 5.01µM
COc1c(C)cccc1C(=O)NC(=S)Nc1cccc2nsnc12	none
O=S(=O)(c1ccc(Cl)s1)N1CCC(Cc2ccccc2)CC1	none
CCn1c(=O)n(CC)c2cc(N3CCCC3)c(NC(=O)c3ccccc3F)cc21	none (no result: Luc counter)
COC(=O)c1ccccc1NC(=S)NC(NC(=O)c1ccco1)C(Cl)(Cl)Cl (stereo unspecified)	RORgamma inh 7.94µM
C/C(=N\NC(=O)c1ccccc1)c1ccc(C)c([N+](=O)[O-])c1	VP16 counter inconclusive
COc1ccc(CNC(=S)NNC(=O)c2cc3ccccc3o2)cc1	RORgamma inh inconclusive (no result: Luc counter)
CSCCC(NC(=O)C12CC3CC(CC(C3)C1)C2)C(=O)OCC(=O)c1ccc(Cl)cc1 (stereo unspecified)	none
Cc1cccc(NC(=S)N2CCC(c3nc4ccccc4o3)CC2)c1C	RORgamma inh 10µM, VP16 counter inconclusive
Cc1cc(NC(=O)c2ccc(Br)c([N+](=O)[O-])c2)no1	none
COc1ccc(OC)c(/C=C/C(=O)Oc2ccc(C(C)=O)cc2)c1	none (no result: Luc counter)
O=C(N/N=C/c1c[nH]c2ccccc12)c1cc(Br)ccc1O	RORgamma inh 5.6µM, VP16 counter 7.9µM (no result: Luc counter)
CC(C)(C)c1cc(NCc2ccccn2)n2ncc(-c3ccccc3)c2n1	RORgamma inh 0.447µM, VP16 counter 1.41µM (no result: Luc counter)

High-throughput results deposited in PubChem BioAssay by National Center for Advancing Translational Sciences (NCATS).
